Test results published in PubChem BioAssay (Tox21).
Results filed as inconclusive are left out. Entries that show only a call come without a potency. More than one record can exist for a structure, and the calls need not agree. Active and inactive are the calls of the source. Unless noted, calls follow the shape of the dose curve; as a rule, active = well fitted curve in the direction sought with a large enough effect in the repeat runs; inconclusive = weak or mixed curves; inactive = no such curve, though single readings can be large; an effect the other way counts as inactive or inconclusive.

Key:
[1] = biological target: Peroxisome proliferator-activated receptor delta (Homo sapiens) (UniProt Q03181); assay: qHTS assay to identify small molecule agonists of the peroxisome proliferator-activated receptor delta (PPARd) signaling pathway (AID 743212; calls by dose curve)
In short: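 A PPARd-bla HEK293H line with beta-lactamase under an Upstream Activator Sequence is treated with compounds at 37 C. Substrate loading for 2 h at room temperature precedes the fluorescence measurement.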

[2] = qHTS assay to identify small molecule antagonists of the peroxisome proliferator-activated receptor delta (PPARd) signaling pathway - cell viability counter screen (AID 743213); also: nearly all actives have a fitted effect of over 50% in size
In short: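 HEK293H cells with the PPARd UAS-bla reporter, co-treated 17 h at 37 C with compounds and L165041 (300 nM final), were lysed with CellTiter-Glo. Luminescence indicated viable cell content.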

[3] = biological target: Bile acid receptor (Homo sapiens) (UniProt Q96RI1); assay: qHTS assay to identify small molecule antagonists of the farnesoid-X-receptor (FXR) signaling pathway (AID 743217; active = well fitted inhibition curve with a large enough effect in the signal ratio in the repeat runs, not every such curve was filed as active; the % refers to the signal ratio)
In short: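 Beta-lactamase reporter under UAS control in HEK 293T cells; compound exposure 16 h at 37 °C in the presence of chenodeoxycholic acid (50 uM final); signal from B/G FRET substrate after 2 h at room temperature.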

[4] = qHTS assay to identify small molecule agonists of the farnesoid-X-receptor (FXR) signaling pathway - cell viability counter screen (AID 743218); also: nearly all actives have a fitted effect of over 45% in size
In short: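 In GeneBLAzer FXR-UAS-bla HEK 293T cells, compounds act for 16 h at 37 C. Cell viability is then scored in the reporter wells by CellTiter-Glo, 30 min at RT, luminescence.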

[5] = biological target: Bile acid receptor (Homo sapiens) (UniProt Q96RI1); assay: qHTS assay to identify small molecule agonists of the farnesoid-X-receptor (FXR) signaling pathway (AID 743220; active = well fitted activation curve with a large enough effect in the signal ratio in the repeat runs, not every such curve was filed as active; the % refers to the signal ratio)
In short: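 Beta-lactamase reporter under UAS control in GeneBLAzer FXR HEK 293T cells (5000/well) measured with LiveBLAzer FRET substrate after 2 h at room temperature. Compound exposure lasted 16 h at 37C.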

[6] = qHTS assay to identify small molecule antagonists of the farnesoid-X-receptor (FXR) signaling pathway - cell viability counter screen (AID 743221; active = well fitted cell-killing curve with a large enough effect in the repeat runs, not every such curve was filed as active; also: nearly all actives have a fitted effect of over 50% in size)
In short: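 In GeneBLAzer FXR-UAS-bla HEK 293T cells stimulated with 50 uM chenodeoxycholic acid (final), compounds acted for 16 h at 37 C. Viability was assessed afterwards by CellTiter-Glo luminescence.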

[7] = biological target: Vitamin D3 receptor (Homo sapiens) (UniProt P11473); assay: qHTS assay to identify small molecule agonists of the vitamin D receptor (VDR) signaling pathway (AID 743222; calls by dose curve)
In short: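 Agonist activity measured in VDR-bla reporter cells. Exposure 16 h, 37C, 5% CO2; detection by B/G FRET substrate, 2 h RT.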

[8] = biological target: Vitamin D3 receptor (Homo sapiens) (UniProt P11473); assay: qHTS assay to identify small molecule antagonists of the vitamin D receptor (VDR) signaling pathway (AID 743223; active = well fitted inhibition curve with a large enough effect in the signal ratio in the repeat runs, not every such curve was filed as active; the % refers to the signal ratio)
In short: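 Agonist 1alpha,25-dihydroxyvitamin D3 (3 nM in well) was added with each compound to VDR-bla cells preincubated 4 h. Cells stood 16 h at 37C, then FRET substrate 2 h at room temperature; fluorescence intensity recorded.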

[9] = qHTS assay to identify small molecule agonists of the vitamin D receptor (VDR) signaling pathway - cell viability counter screen (AID 743224); also: nearly all actives have a fitted effect of over 50% in size; also: potency is read from the fitted curve at half-maximal effect
In short: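 VDR-bla cell line, quantitative HTS format; 16 h compound incubation (37C, 5% CO2); ATP-based CellTiter-Glo luminescence measured in the reporter assay wells.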

[10] = qHTS assay to identify small molecule antagonists of the vitamin D receptor (VDR) signaling pathway - cell viability counter screen (AID 743225); also: nearly all actives have a fitted effect of over 50% in size; also: potency is read from the fitted curve at half-maximal effect
In short: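 Luminescent cell viability (CellTiter-Glo) in VDR-bla HEK 293T cells after 16 h compound exposure at 37C in the presence of 3 nM final 1-alpha,25-dihydroxy vitamin D3.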

[11] = qHTS assay to identify small molecule agonists of the NFkB signaling pathway (AID 1159509; active = well fitted curve in the direction sought with a large enough effect in the signal ratio in the repeat runs, not every such curve was filed as active; the % refers to the signal ratio; also: series mostly up to about 61 µM)
In short: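 NFkB-bla ME-180 cells carry a beta-lactamase reporter under an NF-kB response element. They were plated overnight, then exposed to compounds for 5 h at 37 C. Read-out is LiveBLAzer FRET after 1.5 hr at room temperature (405 nm excitation; 460/530 nm emission).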

[12] = qHTS assay to identify small molecule agonists of the NFkB signaling pathway - cell viability counter screen (AID 1159515; calls by dose curve; also: series mostly up to about 61 µM; nearly all actives have a fitted effect of over 55% in size)
In short: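 Viability in NFkB-bla ME-180 cells was measured by CellTiter-Glo luminescence, 30 min room temperature, in wells already treated 5 hr with compounds and read for reporter FRET.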

[13] = qHTS assay to identify small molecule agonists of the endoplasmic reticulum stress response signaling pathway - cell viability counter screen (AID 1159517; calls by dose curve)
In short: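 CellTiter-Glo was added to wells already read for beta-lactamase FRET, and luminescence was recorded 30 min later. Cells: ESRE-bla HeLa, 1,500 per well, compound exposure 5 hr at 37 C.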

[14] = qHTS assay to identify small molecule antagonists of the retinoid-related orphan receptor gamma (ROR-gamma) signaling pathway - cell viability counter screen (AID 1159520); also: nearly all actives have a fitted effect of over 50% in size; also: potency is read from the fitted curve at half-maximal effect
In short: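 Tet-on ROR gamma CHO cells (1,000/well) were plated 4 hr, given compounds in DMSO for 2 hr at 37 C, then induced with 1 uM final doxycycline for 16 hr. Viability was read as ATP by CellTiter-Glo luminescence after 30 min.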

[15] = qHTS assay to identify small molecule agonists of the AP-1 signaling pathway - cell viability counter screen (AID 1159525; calls by dose curve; also: nearly all actives have a fitted effect of over 55% in size)
In short: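 ME-180 AP-1-bla, 2500 cells/well, Opti-MEM + 0.5% dialyzed FBS; overnight 37 °C; cpd 15-pt titration, 5 h 37 °C; CellTiter-Glo 30 min RT; luminescence read; normalised to TOAB and DMSO controls.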

[16] = qHTS assay to identify small molecule agonists of the AP-1 signaling pathway (AID 1159526; calls by dose curve)
[17] = biological target: Peroxisome proliferator-activated receptor delta (Homo sapiens) (UniProt Q03181); assay: qHTS assay to identify small molecule antagonists of the peroxisome proliferator-activated receptor delta (PPARd) signaling pathway (AID 743215; active = well fitted inhibition curve with a large enough effect in the signal ratio in the repeat runs, not every such curve was filed as active; the % refers to the signal ratio;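 also: cells stimulated with agonist L165041 at 300 nM final during compound exposure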; also: potency is read from the fitted curve at half-maximal effect)
In short: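 Antagonist-mode beta-lactamase reporter screen: HEK293H cells with UAS-bla under PPARd control, stimulated by 300 nM L165041 (final) alongside test compound for 17 h at 37 C, then FRET fluorescence after 2 h substrate incubation.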

[18] = biological target: Nuclear receptor ROR-gamma (Homo sapiens) (UniProt P51449); assay: qHTS assay to identify small molecule antagonists of the retinoid-related orphan receptor gamma (ROR-gamma) signaling pathway (AID 1159521; also: nearly all actives have a fitted effect of over 50% in size; also: potency is read from the fitted curve at half-maximal effect)
In short: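 CHO cells expressing RORγ under a TET-on promoter, luciferase under RORE control. Dox 1 uM final, 16 h; compounds added 2 h prior. Luminescence decrease measured.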

[19] = qHTS assay to identify small molecule agonists of the peroxisome proliferator-activated receptor delta (PPARd) signaling pathway - cell viability counter screen (AID 743211); also: nearly all actives have a fitted effect of over 55% in size; also: potency is read from the fitted curve at half-maximal effect
In short: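 Luminescent ATP viability assay (CellTiter-Glo, 30 min RT) in UAS-bla HEK293H cells carrying the PPAR delta reporter construct, 3000 cells/well, after a 17 h compound treatment at 37 C.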

Sequence of Vitamin D3 receptor (Homo sapiens) (P11473 whole entry, looked up): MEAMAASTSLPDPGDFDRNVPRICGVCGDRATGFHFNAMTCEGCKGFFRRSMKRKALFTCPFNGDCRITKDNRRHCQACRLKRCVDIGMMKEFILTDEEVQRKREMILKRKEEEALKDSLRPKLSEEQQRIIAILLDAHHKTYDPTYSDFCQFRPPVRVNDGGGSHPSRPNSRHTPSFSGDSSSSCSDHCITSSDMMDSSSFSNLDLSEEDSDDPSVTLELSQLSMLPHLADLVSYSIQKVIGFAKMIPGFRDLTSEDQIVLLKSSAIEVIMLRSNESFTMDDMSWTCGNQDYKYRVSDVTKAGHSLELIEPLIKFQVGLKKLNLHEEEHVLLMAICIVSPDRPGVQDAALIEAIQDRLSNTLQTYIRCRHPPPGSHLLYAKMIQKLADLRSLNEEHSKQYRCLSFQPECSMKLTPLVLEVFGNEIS
Sequence of Bile acid receptor (Homo sapiens) (Q96RI1 whole entry, looked up): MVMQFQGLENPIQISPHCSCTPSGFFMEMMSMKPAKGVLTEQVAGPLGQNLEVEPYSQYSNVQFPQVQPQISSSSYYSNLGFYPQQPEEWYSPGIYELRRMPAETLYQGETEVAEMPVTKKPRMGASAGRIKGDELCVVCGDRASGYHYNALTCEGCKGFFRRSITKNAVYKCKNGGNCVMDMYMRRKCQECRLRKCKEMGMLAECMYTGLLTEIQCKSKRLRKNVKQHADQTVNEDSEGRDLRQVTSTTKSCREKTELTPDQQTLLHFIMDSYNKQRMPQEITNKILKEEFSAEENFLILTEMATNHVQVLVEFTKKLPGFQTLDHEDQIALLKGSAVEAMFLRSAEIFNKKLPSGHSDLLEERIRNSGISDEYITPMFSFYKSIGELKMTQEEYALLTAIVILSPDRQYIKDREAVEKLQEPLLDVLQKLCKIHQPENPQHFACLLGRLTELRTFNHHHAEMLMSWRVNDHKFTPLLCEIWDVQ
Sequence of Peroxisome proliferator-activated receptor delta (Homo sapiens) (Q03181 whole entry, looked up): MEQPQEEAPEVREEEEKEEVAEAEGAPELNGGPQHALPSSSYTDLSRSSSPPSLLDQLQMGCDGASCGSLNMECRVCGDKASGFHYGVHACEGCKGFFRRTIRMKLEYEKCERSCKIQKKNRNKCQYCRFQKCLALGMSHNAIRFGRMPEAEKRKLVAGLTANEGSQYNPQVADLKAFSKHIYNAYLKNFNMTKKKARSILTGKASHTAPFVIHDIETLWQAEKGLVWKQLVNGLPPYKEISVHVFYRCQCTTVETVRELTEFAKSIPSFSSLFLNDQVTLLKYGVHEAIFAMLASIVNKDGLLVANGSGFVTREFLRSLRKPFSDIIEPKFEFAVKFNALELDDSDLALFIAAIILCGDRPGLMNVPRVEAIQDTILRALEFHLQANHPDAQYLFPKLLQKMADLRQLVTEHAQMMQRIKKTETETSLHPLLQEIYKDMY

Compound | outcome [1] | Potency [2] | Potency [3] | Potency [4] | outcome [5] | Potency [6] | outcome [7] | outcome [8] | Potency [9] | Potency [10] | outcome [11] | Potency [12] | Potency [13] | Potency [14] | Potency [15] | outcome [16] | Potency [17] | Potency [18] | Potency [19]
O=S(=O)(Cl)c1ccccc1 | inactive | inactive | inactive | inactive | inactive | inactive | inactive | inactive | inactive | inactive | inactive | inactive | inactive | inactive | inactive | inactive |  |  | 
Nc1nc(=S)[nH][nH]1 | inactive |  |  | inactive |  | inactive | inactive |  | inactive | inactive | inactive | inactive |  | inactive | inactive | inactive | inactive | inactive | 
CCCCN(N=O)C(=N)N[N+](=O)[O-] | inactive | inactive |  | inactive |  | inactive | inactive | inactive | inactive | inactive | inactive | inactive | inactive |  | inactive |  | inactive | inactive | inactive
O=C(OC1CCCCC1)c1ccccc1C(=O)OC1CCCCC1 |  |  |  | inactive |  | inactive |  | inactive | 46 µM (active) | 32.6 µM (active) | inactive | inactive | inactive | inactive | inactive | inactive |  |  | 46 µM (active)
COC(=O)C(Br)CBr (stereo unspecified) | inactive | inactive |  | inactive |  | inactive | inactive | inactive | inactive | inactive | inactive | inactive | inactive |  | inactive | inactive | inactive | inactive | inactive
O=C1C(=O)c2cccc3cccc1c23 | inactive | inactive |  | inactive |  | inactive |  |  |  | inactive | inactive | inactive | inactive | inactive | inactive |  | inactive |  | 
C=CC(=O)OC |  | inactive | inactive | inactive | inactive | inactive |  |  | inactive | inactive | inactive | inactive | inactive | inactive | inactive | inactive |  |  | inactive
O=C(Nc1ccccc1)Nc1ccnc(Cl)c1 |  | inactive |  | inactive | inactive | inactive | inactive |  |  |  | inactive | inactive | inactive |  | inactive |  |  |  | inactive
Cn1sc(Cl)cc1=O | inactive | inactive | inactive | inactive | inactive | inactive | inactive |  | inactive | inactive | inactive | inactive | inactive | 61.1 µM (active) | inactive |  | inactive |  | inactive
CC(C)(C)c1cc([N+](=O)[O-])cc([N+](=O)[O-])c1O |  | inactive |  | inactive |  |  | inactive |  |  |  | inactive | inactive | inactive |  | inactive |  |  | 6.09 µM (active) | 
CCCCCCCCCC(=O)O[C@H]1CC[C@H]2[C@@H]3CCC4=CC(=O)CC[C@@H]4[C@H]3CC[C@]12C |  | inactive | inactive | inactive | inactive |  |  | inactive |  | inactive | inactive | inactive | inactive |  | inactive | inactive | inactive | inactive | inactive
C[C@@H]1CC[C@H]2[C@@H](C)C(=O)O[C@@H]3O[C@@]4(C)CC[C@@H]1[C@]32OO4 |  | inactive | inactive | inactive | inactive | inactive | inactive |  | inactive | inactive | inactive | inactive |  | inactive | inactive | inactive |  | 0.237 µM (active) | inactive
Cc1ccccc1C(=O)Nc1cccc(OC(C)C)c1 | inactive | inactive |  |  |  | inactive |  |  | inactive |  | inactive | inactive | inactive | inactive |  | inactive | inactive |  | 
Brc1ccc(Oc2ccccc2)cc1 |  | inactive |  | inactive |  | inactive | inactive | inactive | inactive | inactive | inactive | inactive |  | inactive | inactive | inactive | inactive | 55.8 µM (active) and inactive | inactive
CC(=O)[C@H]1CC[C@H]2[C@@H]3CC[C@H]4C[C@](C)(O)CC[C@]4(C)[C@H]3CC[C@]12C | inactive | inactive |  | inactive |  | inactive |  |  | inactive | inactive | inactive | inactive | inactive | inactive | inactive |  | inactive |  | inactive
O=C(CBr)OCc1ccccc1 | inactive | inactive | inactive | inactive | inactive | inactive | inactive | inactive | inactive |  | inactive | inactive | inactive | inactive | inactive |  | inactive |  | inactive
COP(=S)(OC)Oc1ccc([N+](=O)[O-])cc1Cl | inactive |  |  | inactive |  |  |  |  | inactive | inactive | inactive | inactive |  | inactive | inactive | inactive | inactive | 43.3 µM (active) | 
CC(c1ccc(O)cc1)(c1ccc(O)cc1)c1ccc(O)cc1 |  | inactive |  |  |  |  | inactive |  |  | inactive | inactive | inactive | inactive | inactive |  |  | 4.9 µM (active) |  | 
Cc1c(F)c(F)c(COC(=O)C2C(/C=C(\Cl)C(F)(F)F)C2(C)C)c(F)c1F (stereo unspecified) |  |  |  | inactive | inactive |  |  | inactive | inactive | inactive | inactive | inactive | inactive | inactive | inactive | inactive | inactive |  | inactive
COc1cc(Cl)c(OC)cc1Cl |  | inactive |  | inactive |  |  |  |  | inactive | inactive | inactive | inactive | inactive | inactive | inactive |  |  |  | inactive
